# Source: PubChem BioAssay (several laboratories)
# An excerpt weighted towards active compounds, which were near 0.97% of everything screened.
# TcdB inh: inhibitors of Clostridioides difficile toxin B glycohydrolase; inhibition, % at 9.99 µM; P18177; AID 652162; TcdB glycohydrolase enzymatic assay, plate reader; hit rate 0.24% among 350,000; in the data active = inhibition above about 10%
# Mtb UGM inh: inhibitors of M. tuberculosis UDP-galactopyranose mutase; hit rate 0.06% among 320,000; P9WIQ1; purified UGM, fluorescence polarization probe displacement; inhibition, % at 10 µM; in the data active = inhibition above about 10%, passing the limit was not always enough
# BioA inh: BioA (M. tuberculosis) enzyme inhibition | AID 602481 | inhibition, % at 9.99 µM | hit rate 0.096% among 360,000 | purified M. tuberculosis BioA enzyme, plate reader; in the data active = inhibition above about 40%
# Rv3671c protease: Rv3671c (M. tuberculosis) protease inhibition; P9WHR9; inhibition, % at 5.96 µM; hit rate 0.048% among 320,000; AID 2606; in the data active = inhibition above about 38%;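 note: extracellular domain of Rv3671c used as enzyme; 0% = enzyme with DMSO and 100% = no enzyme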
# Target sequence (P9WHR9 whole entry, looked up, the tested form may be a part): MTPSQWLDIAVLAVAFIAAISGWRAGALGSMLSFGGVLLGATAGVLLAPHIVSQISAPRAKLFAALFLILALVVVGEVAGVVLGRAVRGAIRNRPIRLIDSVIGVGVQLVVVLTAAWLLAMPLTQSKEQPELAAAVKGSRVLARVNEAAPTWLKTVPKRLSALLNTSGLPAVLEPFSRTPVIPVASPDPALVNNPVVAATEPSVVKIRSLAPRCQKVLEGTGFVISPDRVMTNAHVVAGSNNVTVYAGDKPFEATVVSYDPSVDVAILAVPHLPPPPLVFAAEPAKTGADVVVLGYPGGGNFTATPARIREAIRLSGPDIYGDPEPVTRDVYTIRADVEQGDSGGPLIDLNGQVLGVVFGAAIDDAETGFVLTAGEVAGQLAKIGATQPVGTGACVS
# RecA intein inh: blocks M. tuberculosis RecA intein splicing | P9WHJ3 | cell-free RecA intein splicing, fluorescence | inhibition, % (no concentration beside the values) | hit rate 0.75% among 290,000 | AID 2221; in the data active = inhibition above about 30%;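 note: 0% = vehicle wells and 100% = reference inhibitor control wells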
# FadD28 binding: M. tuberculosis FadD28 bisubstrate binding inhibition. hit rate 0.22% among 360,000. FadD28 bisubstrate probe binding, fluorescence polarization. inhibition, % at 12.5 µM. AID 588549; in the data active = inhibition above about 8.5%, passing the limit was not always enough
# * hit, by the source's call; i = inactive; · = no result given.
SMILES,TcdB inh,Mtb UGM inh,BioA inh,Rv3671c protease,RecA intein inh,FadD28 binding
COC(=O)C1=C(c2ccc(F)cc2OCc2ccccc2)C[C@@H]2CC[C@H]1N2C(=O)N1CCCC1,10*,-2,1,1,·,-2
CCCCOC(=O)CSCC(=O)N1N=C(c2cccs2)CC1c1ccc(F)cc1 (stereo unspecified),2,2,·,3,23,0
CCOC(=O)c1ccc(-n2c(CCC(=O)O)ccc2-c2ccc(F)cc2)cc1,17*,2,2,-7,4,-1
O=[N+]([O-])c1ccc(/C=C/c2ccc3ccccc3n2)cc1,10*,0,-1,-6,·,-2
CN(C)CCCNC(=O)C[C@H]1C=C[C@H](NS(=O)(=O)c2ccccc2)[C@@H](CO)O1,0,·,1,·,·,·
CC(=O)C(Sc1ncnc2c1nnn2-c1ccc(F)cc1)C(=O)N(C)C (stereo unspecified),·,-1,·,-7,40*,·
COc1ccc(CCNc2ccc(C(CC(N)=O)NC(=O)c3ccccc3)cc2[N+](=O)[O-])cc1 (stereo unspecified),·,1,-2,6,1,-1
Cc1ccc(Cc2c(-c3ccc(C)cc3)nc3ccc(Cl)cn23)cc1,11*,·,-2,·,·,-2
N#C/C(=C\c1coc2ccc(O)cc2c1=O)C(=O)Nc1nc2ccccc2s1,-5,-26,-31,-7,-4,29*
COc1ccc2nc(Sc3c([N+](=O)[O-])nc(C)n3Cc3ccccc3)[nH]c2c1,·,-2,·,-1,29,·
CN(C)C(=O)Oc1ccc(-c2nnco2)cc1,1,1,2,2,-2,-4
CO[C@H]1CN(C)C(=O)c2cc(NC(=O)Nc3ccccc3)ccc2OC[C@H](C)N(C(=O)CN(C)C)C[C@H]1C,0,·,1,·,·,·
COc1ccc(S(=O)(=O)N(C)C[C@H]2OCCCC[C@H](C)Oc3ccc(NS(=O)(=O)c4cccs4)cc3C(=O)N([C@H](C)CO)C[C@@H]2C)cc1,-1,·,0,·,·,·
CO[C@@H]1CN(C)C(=O)c2cc(NC(=O)c3ccccc3)ccc2OC[C@@H](C)N(C)C[C@@H]1C,-1,·,-1,·,·,·
Cc1cc2nc3c(=O)n(CCc4ccccc4)c(=O)[nH]c3nc2cc1N,0,17*,-8,-9,-350,-2
C[C@@H]1CN([C@H](C)CO)C(=O)c2cc(NC(=O)Cn3cnnn3)ccc2O[C@@H]1CN(C)C,-1,·,-3,·,·,·
CCCNC(=O)[C@H]1[C@H](CO)[C@H]2Cn3c(ccc(-c4cccnc4)c3=O)[C@H]2N1Cc1cocn1,0,·,·,·,·,·
CC1=NCCc2c1[nH]c1cc(O)ccc21,42*,31*,i,6,·,-1
CNC(=O)C[C@H]1CC[C@@H]2[C@H](COc3ccc(NC(=O)Cc4cccs4)cc3C(=O)N2C)O1,·,·,2,·,·,·
O=C1N[C@H](Cc2ccccc2)COCn2nncc2CC[C@H]1Cc1ccccc1,1,·,·,·,·,·
CNC(=O)C[C@@H]1CC[C@H]2[C@@H](COc3ccc(NS(=O)(=O)c4ccccc4C)cc3C(=O)N2C)O1,8,·,0,·,·,·
Nc1cccc(N2C(=O)c3cccc4c(N)ccc(c34)C2=O)c1,3,29*,-11,6,-79,0
CCOC(=O)c1c(CCl)nc2ccccc2c1-c1ccccc1,0,-1,·,1,41*,-1
NS(=O)(=O)c1cccc(NC(=O)c2ccc(NS(=O)(=O)c3cccc([N+](=O)[O-])c3)cc2)c1,12*,3,0,-8,·,-1
O=C(Nc1ccc2c(c1)[C@H]1C[C@H](CC(=O)N3CCOCC3)O[C@H](CO)[C@H]1O2)c1ccc2c(c1)OCO2,·,·,0,·,·,·
SMILES,TcdB inh,Mtb UGM inh,BioA inh,Rv3671c protease,RecA intein inh,FadD28 binding
O=C(CSc1nnc(-c2ccncc2)o1)N1CCCCCC1,18*,·,·,·,1,-1
O=c1cc(-c2ccccc2Cl)oc2ccc([N+](=O)[O-])c(O)c12,2,2,0,0,2,-2
CCOC(=O)c1cc(-c2ccc(/C=C3/C(=O)NC(=O)C(C#N)=C3C)o2)ccc1Cl,0,4,6,-5,11,15*
COc1cccc(NC(=O)N(C)C[C@@H]2Oc3ncc(C#Cc4ccc(F)cc4)cc3C(=O)N([C@@H](C)CO)C[C@@H]2C)c1,2,·,-2,·,·,·
O=S(c1ccccc1O)S(=O)c1ccccc1O (stereo unspecified),-1,·,·,·,·,28*
Cc1ccc(C(=O)NC(=S)NNC(=O)CC#N)cc1,12*,3,·,-7,·,-1
